Data: the supplement of paper PMC10037445
± gives the standard deviation of the averaged measurements. Whole data set: some 2,900 compounds, median “NF-kB SEAP reporter activity, fold change vs agonist alone” near 0.99, cut for the highest 2% near 2.6. The sample holds the highest values, similar compounds and a random draw of the others, so the mix is not that of the screen.

Columns and labels:
RAW-Dual [1] = experiment: NF-kB SEAP reporter activity, fold change vs agonist alone; higher = enhanced NF-kB activity
Outline: (§1)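 Cytotoxic wells were those whose IncuCyte confluency was below 70% of agonist controls in both mask sets. The cells were RAW-Dual macrophages at 50,000 cells/well in DMEM on 384-well plates, dosed with 50 nL of library stock by pin tool, stimulated with a PRR agonist 1 h later, and kept at 37 °C, 5% CO2 for 20 hours. IRF and NF-κB reporter activity, as fold change over agonist-alone wells, came from supernatant read by QuantiLuc luminescence and QuantiBlue absorbance, respectively.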

RAW-Dual [2] = experiment: NF-kB SEAP reporter activity, fold change vs agonist alone; cytotoxicity flag (confluency mask): not cytotoxic; higher = enhanced NF-kB activity
Outline: as §1

[3] = agonist: ODN 1826 (TLR9) 0.5 ug/mL
[4] = agonist: Pam2CSK4 (TLR2/6) 0.1 ug/mL
[5] = agonist: Pam3CSK4 (TLR2/1) 0.1 ug/mL
[6] = library stock concentration (final ~1000-fold dilution): 10 mM, cytotoxicity flag (confluency mask): not cytotoxic, agonist: Imiquimod (TLR7) […]
[7] = library stock concentration (final ~1000-fold dilution): 10 mM, cytotoxicity flag (confluency mask): not cytotoxic, agonist: MPLA (TLR4) […]

## CC/C=C\C/C=C\C/C=C\C/C=C\C/C=C\C/C=C\CCC(=O)NCCNC(=O)c1ccccc1O
RAW-Dual [1]; library stock concentration (final ~1000-fold dilution): 10 mM, cytotoxicity flag (confluency mask): cytotoxic (confluency <70% of control), agonist: Imiquimod (TLR7) […]
  NF-kB SEAP reporter activity: 0.248
RAW-Dual [1]; library stock concentration (final ~1000-fold dilution): 10 mM, cytotoxicity flag (confluency mask): cytotoxic (confluency <70% of control), agonist: MPLA (TLR4) […]
  NF-kB SEAP reporter activity: 1.54

## C=CC(=O)N1CC(N2CCN(C(=O)CNc3cc(C4(C)CC4)c(Cl)cc3O)CC2)C1 (library stock concentration (final ~1000-fold dilution): 10 mM)
RAW-Dual [2]; agonist: LPS (TLR4) 0.1 ug/mL
  NF-kB SEAP reporter activity: 0.418
RAW-Dual [2]; [3]
  NF-kB SEAP reporter activity: 0.542
RAW-Dual [2]; [4]
  NF-kB SEAP reporter activity: 0.537
RAW-Dual [2]; [5]
  NF-kB SEAP reporter activity: 0.448

## C=CC(=O)N1CC(N2CCN(C(=O)CNc3cc(C4(C)CC4)c(Cl)cc3O)CC2)C1
RAW-Dual [1]; [6]
  NF-kB SEAP reporter activity: 0.915
RAW-Dual [1]; [7]
  NF-kB SEAP reporter activity: 0.645

## Cl.N=C(N)NC(=O)c1nc(Cl)c(N)nc1N.O.O
RAW-Dual [1]; library stock concentration (final ~1000-fold dilution): 10 mM water, cytotoxicity flag (confluency mask): not cytotoxic, agonist: Imiquimod (TLR7) […]
  NF-kB SEAP reporter activity: 0.827
RAW-Dual [1]; library stock concentration (final ~1000-fold dilution): 10 mM water, cytotoxicity flag (confluency mask): not cytotoxic, agonist: MPLA (TLR4) […]
  NF-kB SEAP reporter activity: 1.01

## Cl.N=C(N)NC(=O)c1nc(Cl)c(N)nc1N.O.O (library stock concentration (final ~1000-fold dilution): 10 mM water)
RAW-Dual [2]; agonist: LPS (TLR4) 0.1 ug/mL
  NF-kB SEAP reporter activity: 1.07
RAW-Dual [2]; [3]
  NF-kB SEAP reporter activity: 1.09
RAW-Dual [2]; [4]
  NF-kB SEAP reporter activity: 0.993
RAW-Dual [2]; [5]
  NF-kB SEAP reporter activity: 0.984

## CC(C)(C)c1cc(C(=O)/C(C#N)=N/Nc2cccc(Cl)c2)no1
RAW-Dual [1]; [6]
  NF-kB SEAP reporter activity: 1.11
RAW-Dual [1]; [7]
  NF-kB SEAP reporter activity: 1.91

## CC(C)(C)c1cc(C(=O)/C(C#N)=N/Nc2cccc(Cl)c2)no1 (library stock concentration (final ~1000-fold dilution): 10 mM)
RAW-Dual [2]; agonist: LPS (TLR4) 0.1 ug/mL
  NF-kB SEAP reporter activity: 4.18
RAW-Dual [2]; [3]
  NF-kB SEAP reporter activity: 1.16
RAW-Dual [2]; [4]
  NF-kB SEAP reporter activity: 0.423
RAW-Dual [2]; [5]
  NF-kB SEAP reporter activity: 0.673

## Cn1nc(C(C)(C)C)cc1C(=O)NC(Cc1cccc(Cl)c1)C(=O)NCC#N (stereo not given)
RAW-Dual [1]; [6]
  NF-kB SEAP reporter activity: 0.765
RAW-Dual [1]; [7]
  NF-kB SEAP reporter activity: 1.05

## Cn1nc(C(C)(C)C)cc1C(=O)NC(Cc1cccc(Cl)c1)C(=O)NCC#N (stereo not given) (library stock concentration (final ~1000-fold dilution): 10 mM)
RAW-Dual [2]; agonist: LPS (TLR4) 0.1 ug/mL
  NF-kB SEAP reporter activity: 1.13
RAW-Dual [2]; [3]
  NF-kB SEAP reporter activity: 1.14
RAW-Dual [2]; [4]
  NF-kB SEAP reporter activity: 0.947
RAW-Dual [2]; [5]
  NF-kB SEAP reporter activity: 0.992

## C=C1CCC2C(C)(CO)C(O)CCC2(C)C1C/C=C1/C(=O)OCC1O (stereo not given)
RAW-Dual [1]; [6]
  NF-kB SEAP reporter activity: 0.933 ± 0.078
RAW-Dual [1]; [7]
  NF-kB SEAP reporter activity: 0.792 ± 0.1

## C=C1CCC2C(C)(CO)C(O)CCC2(C)C1C/C=C1/C(=O)OCC1O (stereo not given) (library stock concentration (final ~1000-fold dilution): 10 mM)
RAW-Dual [2]; agonist: LPS (TLR4) 0.1 ug/mL
  NF-kB SEAP reporter activity: 0.565 ± 0.2
RAW-Dual [2]; [3]
  NF-kB SEAP reporter activity: 0.418 ± 0.039
RAW-Dual [2]; [4]
  NF-kB SEAP reporter activity: 0.96 ± 0.18
RAW-Dual [2]; [5]
  NF-kB SEAP reporter activity: 0.65 ± 0.11

## Cc1ccc(NC(=O)c2ccnc(C(F)(F)F)c2)cc1-c1cc(OCCO)nc(N2CCOCC2)c1 (library stock concentration (final ~1000-fold dilution): 10 mM)
RAW-Dual [2]; agonist: LPS (TLR4) 0.1 ug/mL
  NF-kB SEAP reporter activity: 1.01
RAW-Dual [2]; [3]
  NF-kB SEAP reporter activity: 0.551
RAW-Dual [2]; [4]
  NF-kB SEAP reporter activity: 0.265
RAW-Dual [2]; [5]
  NF-kB SEAP reporter activity: 0.438

## Cc1ccc(NC(=O)c2ccnc(C(F)(F)F)c2)cc1-c1cc(OCCO)nc(N2CCOCC2)c1
RAW-Dual [1]; [6]
  NF-kB SEAP reporter activity: 1.03
RAW-Dual [1]; [7]
  NF-kB SEAP reporter activity: 0.836

## Nc1nc(NCCc2ccc(O)cc2)nc2nc(-c3ccco3)nn12
RAW-Dual [1]; [6]
  NF-kB SEAP reporter activity: 1.7
RAW-Dual [1]; [7]
  NF-kB SEAP reporter activity: 1.36

## CC(C)n1cnc2c(NCCc3ccc(O)cc3)nc(-c3csc4ccccc34)nc21 (library stock concentration (final ~1000-fold dilution): 10 mM)
RAW-Dual [2]; agonist: LPS (TLR4) 0.1 ug/mL
  NF-kB SEAP reporter activity: 3.02
RAW-Dual [2]; [3]
  NF-kB SEAP reporter activity: 1.56
RAW-Dual [2]; [4]
  NF-kB SEAP reporter activity: 0.535
RAW-Dual [2]; [5]
  NF-kB SEAP reporter activity: 0.662

## CC(C)n1cnc2c(NCCc3ccc(O)cc3)nc(-c3csc4ccccc34)nc21
RAW-Dual [1]; [6]
  NF-kB SEAP reporter activity: 2.38
RAW-Dual [1]; [7]
  NF-kB SEAP reporter activity: 2.64

## CC(C)C(CO)Nc1nc(Nc2cccc(Cl)c2)c2ncn(C(C)C)c2n1 (stereo not given) (library stock concentration (final ~1000-fold dilution): 10 mM)
RAW-Dual [2]; agonist: LPS (TLR4) 0.1 ug/mL
  NF-kB SEAP reporter activity: 0.715
RAW-Dual [2]; [3]
  NF-kB SEAP reporter activity: 1.05
RAW-Dual [2]; [4]
  NF-kB SEAP reporter activity: 1.22
RAW-Dual [2]; [5]
  NF-kB SEAP reporter activity: 0.679
